A selection: hits, their analogues and other compounds. The true share with any hit is near 10%.
NIH3T3 tox: cytotoxic compounds in NIH 3T3 cells; NIH 3T3 viability, CellTiter-Glo ATP luminescence, 48-72 h; Potency, µM (titrated, usually from 96.7 µM), for inactives: at the highest dose activity change, negative = cytotoxicity, actives largely listed as inhibitors; 94,000 tested, 4.3% active; also: % is scaled to controls: 0 for no effect and ±100 for the full control effect; nearly all actives have a fitted effect of over 55% in size
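Viability of NIH 3T3 cells after 48 or 72 hr compound treatment at 37 °C was assessed by CellTiter-Glo, with luminescence imaged following a 10 min room-temperature step.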
NPR1 antag: human Npr1 receptor antagonism | P16066 | 76,000 tested, 1.6% active | HEK293 hNpr1 GloSensor cGMP, ANP-stimulated luminescence | Potency, µM (top dose mostly 46.3 µM), for the others: at the highest dose activity change, negative = inhibition, hits mostly inhibitors | AID 1347048; calls by dose curve; also: % is scaled to controls: 0 for no effect and ±100 for the full control effect; nearly all actives have a fitted effect of over 60% in size
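Compound pre-incubated 30 min at room temperature on GloSensor-loaded HEK293 cells stably carrying hNpr1 and the pGS-40F cGMP biosensor. Stimulation uses hNppA at 0.1 nM final; luminescence is taken at baseline and 20 min post-agonist.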
HEK293 tox: HEK 293 cell cytotoxicity; HEK 293 viability, ATP luminescence (CellTiter-Glo), 48-72 h; Potency, µM (titrated, usually from 115 µM), inactives show at the top dose activity change, negative = cytotoxicity, most hits filed as inhibitors; 94,000 tested, 6.6% active; also: % is scaled to controls: 0 for no effect and ±100 for the full control effect; nearly all actives have a fitted effect of over 60% in size
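ATP-coupled CellTiter-Glo luminescence served as viability read-out, recorded 10 min after reagent addition at room temperature. HEK 293 cells, 250 cells/well, had been incubated with pintool-transferred compound for 48 or 72 hr at 37 degree Celsius.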
GPT2 inh: GPT2 alanine aminotransferase inhibition; 100,000 tested, 0.25% active; Recombinant GPT2, coupled pyruvate oxidase/HRP Amplex Red fluorescence; Potency, µM (series often up to 57.7 µM), for inactives: at the top dose activity change, negative = inhibition, hits mostly inhibitors; also: % is scaled to controls: 0 for no effect and ±100 for the full control effect; nearly all actives have a fitted effect of over 60% in size
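Recombinant GPT2 (10ng/uL) with 250uM a-KG and 2mM L-alanine, 30 min at room temperature, in HEPES pH 7.5 buffer. Pyruvate detected by pyruvate oxidase/HRP/Amplex Red fluorescence after 30 min in the dark; AOA (50uM) as positive control.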
FLuc inh: blocks purified firefly luciferase enzyme activity; purified P. pyralis luciferase, luminescence, biochemical; Potency, µM (series often up to 115 µM), usual class: inhibitors; 76,000 tested, 2.5% active; AID 1347043; also: % is scaled to controls: 0 for no effect and ±100 for the full control effect; nearly all actives have a fitted effect of over 65% in size
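Inhibitors were tested against purified firefly luciferase in a biochemical, low-substrate format (both substrates at 10uM) and luminescence measured with a CCD imager.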
Npr1 antag conf: confirmation of human Npr1 natriuretic peptide receptor antagonists; 1,400 tested, 76% active; Potency, µM (highest dose often 57.6 µM), inactives show at the highest dose activity change, negative = inhibition, actives largely listed as inhibitors; HEK293 hNpr1 cGMP GloSensor luminescence, ANP-stimulated; shares compounds with NPR1 antag; calls by dose curve; also: nearly all actives have a fitted effect of over 70% in size
NPR2 antag: antagonizes human Npr2, subtype selectivity check | 1,400 tested, 67% active | shares compounds with NPR1 antag | Potency, µM (highest dose often 57.6 µM), inactives show at the highest dose activity change, negative = inhibition, actives largely listed as inhibitors | HEK293 hNpr2 GloSensor cGMP luminescence, CNP-stimulated; calls by dose curve; also: nearly all actives have a fitted effect of over 70% in size
FLuc counter: FLuc enzyme inhibition, Npr1 counter-screen | shares compounds with NPR1 antag | purified FLuc enzyme, luminescence, Km substrate | Potency, µM (titrated, usually from 57.6 µM), for the others: at the top dose activity change, negative = inhibition, most hits filed as inhibitors | 1,400 tested, 0.7% active; also: series mostly up to about 58 µM; 0% is about no effect
GloSensor cGMP: control cell line activity, Npr1 antagonist counter-screen; shares compounds with NPR1 antag; HEK293 GloSensor cGMP, SNP-stimulated, luminescence; Potency, µM (series often up to 57.6 µM), without a hit: at the top dose activity change, negative = inhibition, most hits filed as inhibitors; 1,400 tested, 69% active; AID 1347051; calls by dose curve; also: % is scaled to controls: 0 for no effect and ±100 for the full control effect; nearly all actives have a fitted effect of over 70% in size
Starred values were filed as active, the others as inactive; i = inactive; ? = inconclusive; . = not tested or not shown; [ ] = remark or other dose. Unless noted, calls follow the shape of the dose curve; as a rule, active = well fitted curve in the direction sought with a large enough effect; inconclusive = small, poorly fitted or top-dose-only effect, or another doubt; inactive = no such curve, though single readings can be large; an effect the other way counts as inactive or inconclusive. Potency is read from the fitted curve at half-maximal effect.

SMILES	NIH3T3 tox	NPR1 antag	HEK293 tox	GPT2 inh	FLuc inh	Npr1 antag conf	NPR2 antag	FLuc counter	GloSensor cGMP
O=C(N[C@H]1CO[C@H]2[C@@H]1OC[C@@H]2n1nnnc1Oc1ccccc1)c1ccc(C(F)(F)F)cc1	?	10µM*	?	i	i	11µM*	12µM*	-1%	9.7µM*
COc1ccc(C(=O)N2CCCN(c3cc(-c4ccc(F)cc4)[nH]n3)CC2)c(C)c1	?	5.6µM*	?	?	i	11µM*	12µM*	0%	6.9µM*
Clc1ccc(NCCN2CCCC2)cc1	-4%[174 µM]	.	-24%[230 µM]	4%[88.5 µM]	.	.	.	.	.
C#CCNC(=O)C[C@@H]1O[C@H](CNC(=O)c2ccco2)[C@@H](O)[C@H]1O	-16%[174 µM]	-6%[70.6 µM]	-2%[172 µM]	i	i	.	.	.	.
CCN(CC)C(=O)N1CCCC(c2nc(-c3ccccc3)no2)CCNC(=O)CC1 (centres undefined)	-20%	0%	-12%	i	i	.	.	.	.
COc1ccc(CC2CCOC3(CCN(C(=O)c4cccc(C#N)c4)CC3)C2)cc1 (centres undefined)	?	.	?	-7%	.	.	.	.	.
CC(C)(C(=O)O)c1cnc(N2CC[C@@H](O)C2)nc1N1CCOCC1	3%	0%	i	-12%	i	.	.	.	.
Cc1cc(F)ccc1-c1[nH]nc2ncc(-c3ccccc3)nc12	?	-14%[70.6 µM]	?	i	i	.	.	.	.
O=[S+]([O-])(c1ccccc1)N1CC2(COCCN(Cc3ccc(Cl)cc3)C2)C1	?	-9%[70.6 µM]	?	2%[88.5 µM]	i	.	.	.	.
CC(C)(C)[N+]([O-])=Cc1ccc(S(=O)(=O)O)cc1S(=O)(=O)O	.	.	.	i	.	.	.	.	.
CC(=O)c1ccc(N2CCN(C(=O)c3cc4n(n3)CC(c3ccc(Cl)cc3)OC4)CC2)cc1 (centres undefined)	?	11µM*	?	i	i	22µM*	24µM*	-2%	24µM*
Cn1c(CN2CCOC[C@H]2c2ncc(-c3ccc(Cl)cc3)[nH]2)nc2ccccc21	?	20µM*	79µM*	-11%[88.5 µM]	i	31µM*	28µM*	5%[86.2 µM]	?
Cc1cc(CNc2ccc(-c3nc(CCCc4ccccc4)no3)cn2)no1	-30%	?	?	?	?	.	.	.	.
COc1cccc(N2CCN(c3nc(C(=O)NCc4ccncc4)cs3)CC2)c1	?	?	35µM*	i	i	27µM*	22µM*	-18%	27µM*
Cc1nn2c(c1-c1ccccc1OCc1ccccc1)N(CC1CC1)CCC2	?	7.1µM*	?	-12%[88.5 µM]	i	6.3µM*	31µM*	-4%[86.2 µM]	5.6µM*
Cc1ccc(C(=O)N2CCC3(CC2)N=C(c2ccc(Br)cc2)NO3)cc1	-22%	16µM*	?	i	i	22µM*	19µM*	2%	19µM*
COc1ccc(C(=O)Nc2ccc(-c3noc([C@@H]4CCCN4Cc4ccc(F)c(F)c4)n3)cn2)cc1	?	10µM*	?	-7%	i	7.7µM*	9.7µM*	-16%	8.6µM*
O=C(Cc1ccccc1Cl)NC1CCN(c2cc(C(F)(F)F)ncn2)CC1	-41%	11µM*	?	i	i	19µM*	15µM*	-1%	15µM*
O=C(c1ccc(Cl)cc1Cl)N1CCN(c2cc(-c3ccccc3)[nH]n2)CC1	32µM*	10µM*	20µM*	i	i	14µM*	19µM*	1%	14µM*
Clc1ccc(C2Cn3nnc(-c4noc(C5CCCC5)n4)c3CO2)cc1 (centres undefined)	-12%	-22%	?	i	i	.	.	.	.
O=C1COc2ccc(-c3ccc4c(c3)OCO4)nc2CN1Cc1ccc(F)cc1	?	?	56µM*	-20%[88.5 µM]	i	?	35µM*	6%[86.2 µM]	?
O=C1CCN(Cc2ccncc2)CCCC(C(=O)N2CCCC2)CCN1 (centres undefined)	-11%	4%	-11%	i	i	.	.	.	.
COc1ccc(NC(=O)Cn2ccn3nc(-c4ccc(F)cc4)c(CO)c3c2=O)cc1	3%	-2%	5%	-7%	i	.	.	.	.
COc1ccc(C2(C(=O)N3CCC4(CC3)N(C)C(=O)CS4=O)CC2)cc1 (centres undefined)	-1%	4%	-1%	i	i	.	.	.	.
COc1ccccc1C(=O)NCCC1CCN(C(=O)Nc2cc(F)cc(F)c2)CC1	?	.	?	-4%	.	.	.	.	.
SMILES	NIH3T3 tox	NPR1 antag	HEK293 tox	GPT2 inh	FLuc inh	Npr1 antag conf	NPR2 antag	FLuc counter	GloSensor cGMP
Fc1ccc(C2Cn3cnc(-c4nc(-c5cccs5)no4)c3CO2)cc1 (centres undefined)	-13%	-11%	-25%	-6%	i	.	.	.	.
COc1ccc(-c2nc(C3CC(=O)N(Cc4ccccc4OC)C3)no2)c(C)c1 (centres undefined)	?	-2%	?	?	i	.	.	.	.
CCC1Oc2ccc(NC(=O)c3ccccc3F)cc2CN(Cc2ccc3c(c2)OCO3)C1=O (centres undefined)	?	-5%	?	-6%	i	.	.	.	.
COc1ccccc1-c1ccc2c(C(=O)NCCCc3ccccc3)nn(C)c2n1	?	.	?	i	.	.	.	.	.
Cc1csc(NC(=O)c2cnc3c(c2)N(C(=O)Cc2ccc(C(C)C)cc2)CCC3)n1	?	22µM*	35µM*	-2%[88.5 µM]	i	31µM*	35µM*	-13%[86.2 µM]	28µM*
C[C@@H]1C(=O)O[C@H]2[C@H]1CC[C@@]1(C)Cc3sc(Nc4ccccc4)nc3[C@@H](C)[C@H]21	?	?	?	i	?	.	.	.	.

Screening data as filed in PubChem BioAssay.
